The values that follow come from PubChem BioAssay AID651812 (National Center for Advancing Translational Sciences (NCATS), 2012).

The campaign covered roughly 2,100 compounds. About 650 (31%) were called active. Another 16% or so got no clear call; they are omitted. Calls come from the whole dose curve; as a rule, active = well fitted inhibition curve with a large enough effect; inconclusive = small, poorly fitted or top-dose-only effect; inactive = flat fitted curve, though single readings scatter. The list shows a part of the results. Entries that show only a call come without a potency.
Potency is the fitted concentration of half-maximal effect.

This experiment is described as follows: qHTS for inhibitors of Vif-A3G interactions: Cherry picks. Note: nearly all actives have a fitted effect of over 80% in size. Conditions: HeLa A3G-eYFP + Vif (tagged APOBEC3G with the HIV-1 protein that degrades it), 24 h; Potency: eYFP fluorescence increase; series mostly up to 36.9 µM. In a few lines: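 Cherry-picked compounds tested at several concentrations on A3G-eYFP/Vif HeLa cells for 24 hours; loss of Vif-driven degradation read as eYFP fluorescence by cytometric plate imaging, 488 nm excitation, 500-530 nm emission.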
(In general: Quantitative high-throughput screening tests each substance at several concentrations.)
On to `O=C(NCC1CCCO1)c1nn2c(C(F)(F)F)cc(-c3cc(Br)cs3)nc2c1Br` (stereo not drawn), for which the Potency was 13 µM (active).
As for `CNC(=S)N/N=C(\C)c1ccc(Cl)s1`, the entry is “inactive”; as for `COc1ccc2oc(=Nc3ccccc3)c(-c3nc4ccccc4[nH]3)cc2c1`, “inactive”; as for `CC(C)N1CCc2c(sc(NC(=O)c3ccc(S(=O)(=O)N4CCOCC4)cc3)c2C#N)C1`, 20.6 µM (active).
To `COc1cc2nc(SCC(=O)NCc3ccco3)n(Cc3ccc(Cl)cc3)c(=O)c2cc1OC` belongs 5.8 µM (active).
With `CCCCCS(=O)(=O)c1oc(-c2cccs2)nc1S(=O)(=O)c1ccc(C)cc1`, the Potency result is “inactive”.
To `Cc1ccc(NC2=C(Cl)C(=O)N(C3CCCCC3)C2=O)cc1` belongs “inactive”; to `O=[N+]([O-])/C=C\c1ccc(N2CCCC2)c(F)c1`, “inactive”.
For `Cc1cc(C)cc(NC(=O)Cn2cc(C(=O)C3CCCCC3)c3ccccc32)c1`, the Potency is 20.6 µM (active).
As for `CCOC(=O)C1=C(Cc2ccc(Cl)cc2)C(=O)c2ccccc2C1=O`, the figure is 16.4 µM (active); as for `O=C1CC(c2ccccc2F)c2cc3c(cc2N1)CCC3` (stereo not drawn), “inactive”; as for `Cc1ccsc1/C=N\NC(=O)c1n[nH]c2c1CCC2`, “inactive”.
To `COc1ccc(-c2nc3c4ccccc4ccn3c2Cc2ccsc2)cc1OC` belongs “inactive”; to `COc1ccc(OC)c(C2CC(=O)c3c([nH]c(C(=O)OCC4CCCO4)c3C)C2)c1` (stereo not drawn), “inactive”; to `COc1ccc(C2=NOC(C(=O)NCc3ccc(F)cc3)C2)cc1` (stereo not drawn), “inactive”.
As for `c1ccc2c(-c3nc4ccccc4[nH]3)cccc2c1`, the entry is “inactive”.
As to `COc1ccc(-n2nnnc2S(=O)(=O)Cc2ccc(C(=O)O)cc2)cc1`, the Potency result was “inactive”.
As for `CCN(CC(=O)NCc1ccc(F)cc1)C(=O)/C=C/c1ccc(OC)c(S(=O)(=O)NC(C)C)c1`, the entry is “inactive”; as for `O=c1[nH]c(NCc2ccco2)nnc1Cc1ccccc1Cl`, “inactive”.
As for `N#Cc1ccc(-c2cccnc2)nc1SCC(=O)c1ccccc1`, the figure is 16.4 µM (active); as for `CN(/N=C/c1ccc(N(C)C)cc1)C1=NS(=O)(=O)c2ccccc21`, 17.7 µM (active); as for `COc1cc(/C=C/C(=O)c2ccc([N+](=O)[O-])o2)ccc1O`, “inactive”.
As for `Cc1noc(C)c1COc1ccc(C(=O)NNC(=O)c2ccccc2F)cc1`, the Potency entry is “inactive”.
To `CN(C)c1ccc(/C=C/c2ccnc3ccc(N)cc23)cc1` belongs 18.4 µM (active).
As for `Cc1cc2nc3s/c(=C/c4ccc(-c5ccccc5C(=O)O)o4)c(=O)n3c2cc1C`, the figure is 20.6 µM (active); as for `CC(C)(C)C(=O)c1sc2nc(-c3cccs3)cc(C(F)(F)F)c2c1N`, 1.3 µM (active).
As for `CN(C)c1ccc(/C=C/c2ccnc3ccc(Br)cc23)cc1`, the figure is 2.59 µM (active); as for `COc1cccc(NC(=O)c2sc3nc(C)c(C(=O)Nc4ccc(C)cc4C)c(-c4ccco4)c3c2N)c1`, “inactive”.
For `O=C(Cc1ccccc1)NCc1ccc(-n2cccc2)cc1`, the Potency result was “inactive”.
Take `CCCC(=O)Nc1nc2ccc(NC(=O)c3ccccc3F)cc2s1`: the Potency result is “inactive”.
To `CCOC(=O)N1CCN(c2c(NCc3ccc(F)cc3)c(=O)c2=O)CC1` belongs “inactive”; to `CCc1ccc2c(c1)NC(=O)C2(C)Cc1ccccc1Cl` (stereo not drawn), “inactive”; to `O=C(NCc1cccnc1)c1ccc([N+](=O)[O-])o1`, “inactive”.
As to `CCCn1nc(C(=O)N2CC(=O)Nc3ccccc32)c2ccccc2c1=O`, the Potency result is “inactive”.
As to `CCOc1ccc(S(=O)(=O)N(CC(=O)N/N=C/c2ccc(-c3ccc([N+](=O)[O-])cc3)o2)c2ccccc2)cc1`, the Potency entry was “inactive”.
To `CCOc1ccc(NC(=O)N2CC=C(c3c[nH]c4ccccc34)CC2)cc1` belongs “inactive”.
`CCOC(=O)c1c(Nc2ccc(Cl)cc2)sc(/C=C2\C=Nc3ccccc32)c1O`: the Potency was 13 µM (active).
To `CCN(CC)c1ccc(NC(=O)CSc2nc(C3CC3)nc3ccccc23)cc1C` belongs “inactive”; to `CC(C)(C)C(=O)Nc1sc2c(c1C#N)CCN(Cc1ccccc1)C2`, “inactive”; to `CCCCN(CCCC)c1ccc(/C=C/c2ccnc3ccccc23)cc1`, 16.4 µM (active).
As for `CSCC[C@H](NC(=O)[C@H](Cc1ccccc1)n1c(=O)[nH]c2ccccc2c1=O)C(=O)N1CCC[C@@H]1C(=O)O`, the entry is “inactive”; as for `O=C1CC(c2cc(F)ccc2F)c2cc3c(cc2N1)CCC3` (stereo not drawn), “inactive”.
Turning to `COC(=O)c1sccc1NC(=S)Nc1cc(C)cc(C)c1`, the Potency result was “inactive”.
With `N#C/C(=C\c1cccnc1)c1nc2ccccc2[nH]1`, the Potency entry was “inactive”.
Regarding `Cc1cc(C)c2cc3c(N)c(C(=O)Nc4c(C)[nH]c(=O)[nH]c4=O)sc3nc2c1`, the Potency is 18.4 µM (active).
As to `Nc1c(C(=O)Nc2ccc(S(=O)(=O)N3CCCC3)cc2)sc2nc3cc4c(cc3cc12)CCC4`, the Potency was 8.2 µM (active).
For the compound `CC(=O)Nc1ccc(CC(=O)NCCC(c2ccccc2)c2ccccc2)cc1`, the Potency entry was “inactive”.
As for `CCC(=O)Nc1ccccc1-c1nc2ccccc2n(C(C)C(=O)Nc2ccc(OC)cc2)c1=O` (stereo not drawn), the figure is 18.4 µM (active).
As for `COc1cc(/C=C2\SC(=S)N(NC(=O)c3ccc(O)c(OC)c3)C2=O)ccc1O`, the Potency was 13 µM (active).
In the case of `COc1ccc(-c2n[nH]c(C)c2-c2ccc(OC)c(OC)c2)c(O)c1`, the Potency result was “inactive”.
Consider `O=C(NCc1ccc2c(c1)OCO2)c1cc([N+](=O)[O-])ccc1N1CCOCC1`, for which the Potency entry is “inactive”.
As for `CCOc1ccc(C(=O)Nc2cc(-c3nc4ccccc4[nH]3)ccc2Cl)cc1[N+](=O)[O-]`, the entry is “inactive”; as for `Cc1ccccc1OCC(=O)N/N=C/c1ccc(N(C)C)cc1`, “inactive”.
To `Cc1ccc(CNC(=O)Cc2ccc(-n3cccc3)cc2)cc1` belongs “inactive”; to `COc1ccccc1Nc1nnc(SCC2CCCCO2)s1` (stereo not drawn), “inactive”; to `COc1ccc(OC)c(S(=O)(=O)N/N=C\c2cn(CC(N)=O)c3ccccc23)c1`, “inactive”.
To `COc1ccccc1-c1cc(C(=O)NN)[nH]n1` belongs “inactive”.
Take `CCS(=O)(=O)N1N=C(c2ccc(C)cc2)CC1c1cc2ccc(OC)cc2nc1Cl` (stereo not drawn): the Potency entry was “inactive”.
To `CCN(CC)c1ccc(/C=C/c2ccnc3ccccc23)cc1` belongs 23.1 µM (active); to `CC1CC(C)(C)Nc2ccc(OC(=O)c3ccco3)cc21` (stereo not drawn), 20.6 µM (active); to `CCCCOc1ccc(-c2nnn(CC(=O)NCc3ccco3)n2)cc1`, “inactive”.
As for `CC(C)(C)c1ccc(C(=O)C[n+]2cccc3cc(Cl)ccc32)cc1`, the figure is 20.6 µM (active); as for `COc1ccc(Cl)cc1NC(=O)CN(C)CC(=O)Nc1ccccc1N1CCOCC1`, “inactive”; as for `COc1cccc(Nc2nc(Nc3ccc(Cl)c(C(=O)O)c3)nc(C)c2[N+](=O)[O-])c1`, “inactive”.
On to `CCS(=O)(=O)N1CCc2cc(C(=O)N3CCN(c4cccc(C(F)(F)F)c4)CC3)ccc21`, for which the Potency entry was “inactive”.
As for `CCOC(=O)c1c(-c2ccc(OC)cc2)csc1/N=C/C1C(=O)CCCC1=O`, the Potency entry is “inactive”.
As for `CO/N=C\CC(=O)Nc1ccc(Cl)c(Cl)c1`, the entry is “inactive”; as for `O=S(=O)(Nc1nc2ccccc2nc1N1CCN(c2ccccn2)CC1)c1ccc(Cl)cc1`, 23.1 µM (active); as for `COc1cc(C(=O)N/N=C/c2ccccn2)cc(OC)c1OC`, “inactive”.
As for `O=[N+]([O-])c1ccc(N=Nc2ccc(O)c3ccccc23)cc1`, the entry is “inactive”; as for `CCOc1ccc(N(C)c2ccc(/C=C3/SC(=S)NC3=O)cc2)cc1`, 17.7 µM (active).
As for `CCNc1cc(N2CCN(C3CCCCC3)CC2)c2noc3c2c1C(=O)c1ccccc1-3`, the figure is 16.4 µM (active); as for `CCN(C)c1ccc(/C=C/c2ccnc3ccccc23)cc1`, 20.6 µM (active).
Turning to `O=c1[nH]c2ccccc2n2c(C(F)(F)F)nnc12`, the Potency was 16.4 µM (active).
As for `CCOC(=O)/C(C#N)=C\C=C1C=CN(C)C=C1`, the figure is 8.2 µM (active); as for `CCN(Cc1ccccc1)c1ccc(/C=C/c2nccc3ccccc23)cc1`, 20.6 µM (active); as for `COc1cc(OC)cc(C(=O)N/N=C/c2ccc(OC)c(COc3ccc4ccccc4c3)c2)c1`, “inactive”.
To `Clc1ccc(-c2csc3ncnc(Sc4nnnn4C4CC4)c23)cc1` belongs “inactive”; to `CCOc1ccccc1C(=O)Nc1c(C(=O)Nc2ccc(F)cc2)oc2ccccc12`, “inactive”.
To `COc1ccc(C(=S)N2CCN(c3cccc(Cl)c3)CC2)c(OC)c1` belongs “inactive”; to `CCOc1ccc(Br)cc1C1C(C(=O)OC)=C(N)Oc2cc(N(C)C)ccc21` (stereo not drawn), “inactive”; to `O=C(CN1c2ccccc2Sc2ccccc21)NNC(=O)Nc1cccc(Cl)c1`, “inactive”.
Take `Cc1ccc(CNC(=O)c2ccc3c(c2)NC(=O)C(CS(=O)(=O)Cc2cccc(C)c2)N3)cc1` (stereo not drawn): the Potency is 20.6 µM (active).
For `Cc1ccccc1OCC(=O)NNC(=O)Nc1ccc(Cl)cc1`, the Potency result is “inactive”.
As for `COCCNC(=S)N/N=C(\C)c1ccc(OC(F)F)cc1`, the entry is “inactive”; as for `CN1CCc2c(sc3c2C(=O)NC(c2ccc(-c4ccc(Cl)cc4)o2)N3)C1` (stereo not drawn), 11.6 µM (active); as for `COc1ccccc1/C=N/NC(=S)Nc1cccnc1`, “inactive”.
As for `CC(=O)c1ccc2cccc3c2c1N=CN3C`, the figure is 15.8 µM (active); as for `CC(=O)n1cc(/C=N/NC(=O)c2sc(C)nc2C)c2ccccc21`, “inactive”; as for `COC(=O)Cn1c(C)c(/C=C/c2cc[n+](C)cc2)c2ccccc21`, 13 µM (active).
To `COc1cc(/C=C(\C#N)c2nc3ccccc3s2)ccc1OCC(=O)Nc1ccccc1` belongs 17.7 µM (active).
For `Nc1nc(SCc2ccc(Cl)cc2Cl)nc2nc3c(cc12)CCCC3`, the Potency was 23.1 µM (active).
Turning to `O=C(Nc1nnc(-c2ccc3c(c2)CCCC3)o1)c1c(F)cccc1F`, the Potency result is “inactive”.
As for `CCOc1cc(C#N)c(NC(=O)c2cccnc2)cc1OCC`, the Potency entry was “inactive”.
As for `COc1ccccc1-c1cc(NC=O)c2ncc(-c3ccc(S(C)(=O)=O)cc3)n2c1`, the entry is “inactive”; as for `C/C(=N\NC(=O)c1cc(C)nc2ccccc12)c1ccncc1`, “inactive”.
`O=C(Cn1cnc2c(cnn2-c2ccc(F)cc2)c1=O)NCc1ccco1`: the Potency result is “inactive”.
For `COC(=O)c1cccc(NS(=O)(=O)c2ccc(OC)cc2)c1C`, the Potency result was “inactive”.
